Laboratory results: PubChem BioAssay (NCATS)
Several values for one entry are separate records, joined by “and”; a condition that tells them apart may be missing. Identical values can stand only once. Inconclusive results are not listed. Entries that show only a call come without a potency. The source holds several records for some structures; these can differ, active in one and inactive in another. Activity calls are given as the source filed them. Calls follow the shape of the dose curve; as a rule, active = well fitted curve in the direction sought with a large enough effect; inconclusive = small, poorly fitted or top-dose-only effect, or another doubt; inactive = no such curve, though single readings can be large; an effect the other way counts as inactive or inconclusive.

test system: Tov112D; assay: Primary qHTS to identify gynecologic anti-cancer compounds using libraries of approved drugs and bioactive compounds (AID 1345084); settings: Gynecologic cancer cell panel viability, ATPlite luminescence, 48 h; series mostly up to 57.5 µM; also: nearly all actives have a fitted effect of over 55% in size; also: potency is read from the fitted curve at half-maximal effect
Procedure, shortened: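 Cells, 1,000 per well, were allowed to settle for 16 h at 37 C before compound addition. Five concentrations were tested for 48 h, and viability was read by ATPlite luminescence after 15 min at room temperature.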

| Compound | Potency |
| --- | --- |
| CCOC(=O)N1CCC(n2c(=O)[nH]c3cc(Cl)ccc32)CC1 | inactive |
| OC1(c2ccc(Cl)c(C(F)(F)F)c2)CCN(CCCC(c2ccc(F)cc2)c2ccc(F)cc2)CC1 | 31.6 µM (active) and inactive |
| C[C@@H](C1=C(CCN(C)C)Cc2ccccc21)c1ccccn1 | inactive |
| CC(C(O)c1ccccc1)N(C)CCOC(c1ccccc1)c1ccccc1 (configuration not stated) | inactive |
| CN1CCCN(C(c2ccccc2)c2ccc(Cl)cc2)CC1 (configuration not stated) | 31.6 µM (active) |
| CCN(CC)CCOc1ccc(/C(=C(\Cl)c2ccccc2)c2ccccc2)cc1 | inactive |
| CCCCCCOC(=O)NC(=N)c1ccc(NCc2nc3cc(C(=O)N(CCC(=O)OCC)c4ccccn4)ccc3n2C)cc1 | inactive |
| CN1CC[C@H](c2c(O)cc(O)c3c(=O)cc(-c4ccccc4Cl)oc23)[C@H](O)C1 | 1.12 µM (active) |
| CCCCCCCCCCCCCC[N+](C)(C)C | 14.1 µM (active) |
| CCCC(=O)O[C@]1(C(=O)CCl)[C@@H](C)C[C@H]2[C@@H]3CCC4=CC(=O)C=C[C@]4(C)[C@@]3(F)C(=O)C[C@@]21C | inactive |
| CN1CCC(Nc2ncc3ncnc(Nc4ccc(F)c(Cl)c4)c3n2)CC1 | inactive |
| O=C(Oc1ccccc1)c1cccc(C(=O)Oc2ccccc2)c1 | inactive |
| C=CCNc1nc(NCC=C)nc(N2CCN(C(c3ccc(F)cc3)c3ccc(F)cc3)CC2)n1 | inactive |
| CC(C)=CCNc1ncnc2c1ncn2[C@@H]1O[C@H](CO)[C@@H](O)[C@H]1O | 7.08 µM (active) |
| CC(CC1c2ccccc2CCc2ccccc21)CN(C)C (configuration not stated) | inactive |
| O=[N+]([O-])c1ccc(O)c2ncccc12 | 28.2 µM (active) |
| C[C@H](N)C(=O)N[C@@H](C)C(=O)NC1[C@H]2CN(c3nc4c(cc3F)c(=O)c(C(=O)O)cn4-c3ccc(F)cc3F)C[C@@H]12 (some centres not stated) | inactive |
| CC(C)OC(=O)c1cc2c(OCC(O)CNC(C)(C)C)cccc2[nH]1 (configuration not stated) | inactive |
| O=c1[nH]sc2cc(Cl)ccc12 | inactive |
| CCCCCC(=O)O[C@]1(C(C)=O)CC[C@H]2[C@@H]3CCC4=CC(=O)CC[C@]4(C)[C@H]3CC[C@@]21C | inactive |

test system: not listed separately; assay: Drug repurposing screens with cells derived from glioblastoma tumor samples (AID 1345199); settings: GBM patient neurospheres viability, ATP luminescence, 48 h; at 45.9 µM (top of the series); tumour line B; also: nearly all actives have a fitted effect of over 40% in size
Procedure, shortened: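 Four patient lines of CD133+ GBM neurospheres were screened at several concentrations; hits were retested in those lines plus three slower-growing GBM lines, using 48-hour treatment and ATP-based viability.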

| Compound | activity, negative = cell killing |
| --- | --- |
| C[N+](C)(C)CCO | -20.6% (inactive) and -4.58% (inactive) |
| C[C@@H](C1=C(CCN(C)C)Cc2ccccc21)c1ccccn1 | -18.9% (inactive) |
| NC(N)=NCCCCN=C(N)N | -8.5% (inactive) |
| CC(=O)Oc1ccc(C2(c3ccc(OC(C)=O)cc3)Oc3ccccc3NC2=O)cc1 | -28.4% (inactive) |
| CC(C)C[C@H](NC(=O)CNC(=O)[C@H](Cc1ccc(O)cc1)NC(=O)[C@H](CO)NC(=O)[C@H](Cc1c[nH]c2ccccc12)NC(=O)[C@H](Cc1cnc[nH]1)NC(=O)[C@@H]1CCC(=O)N1)C(=O)N[C@@H](CCCN=C(N)N)C(=O)N1CCC[C@H]1C(=O)NCC(N)=O (stereo in doubt) | -6.26% (inactive) |
| CC(C)OC(=O)c1cc2c(OCC(O)CNC(C)(C)C)cccc2[nH]1 (configuration not stated) | -15.9% (inactive) |
| CCN(CC)CCNC(=O)c1ccc(NS(C)(=O)=O)cc1 | -2.38% (inactive) |
